Consider 33 compounds from PubChem BioAssay (NCATS).

“And” between values parts separate entries of the source, which are not always exact repeats. Identical values can stand only once. A number with no mark means an inactive call. Records with an inconclusive call do not appear. The source made the active and inactive calls. Unless noted, calls follow the shape of the dose curve; as a rule, active = well fitted curve in the direction sought with a large enough effect; inconclusive = small, poorly fitted or top-dose-only effect, or another doubt; inactive = no such curve, though single readings can be large; an effect the other way counts as inactive or inconclusive.

Assay [1] is described as follows: Cellular Toxicity (caspase-3) Renal Proximal Tubule (AID 667).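 Also: cells exposed to compound for 16 hours at 37 °C before detection; 0% = DMSO basal and 100% = 10 µM staurosporine.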 The settings on record: renal proximal tubule cells, at 91.7 µM (top of the series). The essentials: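 AC50 derived by standard Hill fit of concentration-response data, normalized between DMSO basal and 10 uM staurosporine as 100% stimulation. Cells: primary rat kidney proximal tubule, 16 h treatment at 37 °C.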

Assay [2] can be described thus: qHTS Assay for Identification of Small Molecule Inducers of Hypoxia Response (AID 2120; active = well fitted curve in the direction sought with a large enough effect in the signal ratio, with a control signal flat, not every such curve was filed as active; the % refers to the signal ratio; also: 0% is about no effect). The essentials: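 HRE-bla ME-180 cells in Opti-MEM with 0.5% dialyzed FBS, pre-plated 4-5 h, then compound titration for 17 h at 37 degrees Celsius. CCF4 loaded 2.5 h at room temperature; 460/530 nm ratio gave %Activity and AC50 for induction.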
The target in assay [3] is Cytochrome P450 2D6 (Homo sapiens) (UniProt P10635). In words: qHTS Assay for Inhibitors and Substrates of Cytochrome P450 2D6 (AID 891). Also: nearly all actives have a fitted effect of over 60% in size. Also: potency is read from the fitted curve at half-maximal effect. Put shortly: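 Human CYP2D6 (5 nM) with 30 uM Luciferin-ME EGE (at Km) in 100 mM KPO4, compound preincubated 10 min, then NADPH regeneration system for 60 min at room temperature. Luciferin read by luminescence; normalized to 1.43 uM quinidine.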
Sequence of Cytochrome P450 2D6 (Homo sapiens) (P10635 whole entry, looked up): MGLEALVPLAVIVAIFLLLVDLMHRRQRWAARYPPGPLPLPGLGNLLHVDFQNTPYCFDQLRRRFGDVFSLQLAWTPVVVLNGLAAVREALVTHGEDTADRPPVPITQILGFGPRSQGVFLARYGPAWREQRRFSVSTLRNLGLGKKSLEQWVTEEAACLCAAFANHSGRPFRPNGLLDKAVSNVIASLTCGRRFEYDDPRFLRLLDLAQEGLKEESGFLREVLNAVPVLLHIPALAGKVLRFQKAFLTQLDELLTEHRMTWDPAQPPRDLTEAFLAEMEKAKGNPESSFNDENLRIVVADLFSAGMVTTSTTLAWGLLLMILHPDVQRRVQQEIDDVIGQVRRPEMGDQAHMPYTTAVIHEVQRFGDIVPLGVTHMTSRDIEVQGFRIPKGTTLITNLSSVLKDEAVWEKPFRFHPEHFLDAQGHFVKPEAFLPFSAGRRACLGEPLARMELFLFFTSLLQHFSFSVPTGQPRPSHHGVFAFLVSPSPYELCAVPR

Assay [4] concerns the target Lysosomal acid glucosylceramidase (Homo sapiens) (UniProt P04062). In words: Glucocerebrosidase-p2 (AID 348; in the data active = potency below about 10 µM; also: potency is read from the fitted curve at half-maximal effect). The conditions noted are these: purified GBA, blue fluorogenic substrate, 40 min. Put shortly:
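Compounds titrated from 0.6 nM upwards against 0.2 nM enzyme in pH 5.9 citric acid/KH2PO4, taurocholate, tween-20; blue fluorogenic substrate 80 uM, 40 min room temperature, stopped and read Ex 365/Em 440 for AC50.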

Assay [5] relates to AS120. Kind of assay: qHTS profiling for inhibitors of Plasmodium falciparum proliferation (AID 504749).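 Also: 0% = DMSO vehicle and full inhibition = artemisinin control; nearly all actives have a fitted effect of over 60% in size.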 The conditions noted are these: P. falciparum in erythrocytes, SYBR Green DNA, 72 h; series mostly up to 28.7 µM. The essentials:
(§1)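 P. falciparum-infected erythrocytes (0.3% parasitemia, 2.5% hematocrit) incubated with compound 72 h at 37 C, 5% CO2. Parasite DNA detected by SYBR Green after lysis, overnight at room temperature; normalised to 0.29 uM artemisinin and DMSO.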
A general note: qHTS replaces the single test concentration by a dilution series.

Assay [6] relates to CP250. Described as above. The settings on record: P. falciparum in erythrocytes, SYBR Green DNA, 72 h; series mostly up to 12.8 µM. Put shortly:
as §1

Assay [7] deals with CP260. Described as above. The conditions noted are these: P. falciparum in erythrocytes, SYBR Green DNA, 72 h; series mostly up to 28.7 µM. The essentials: as §1
For assay [8], the system named is CP265. Described as above. The settings on record: P. falciparum in erythrocytes, SYBR Green DNA, 72 h; series mostly up to 12.8 µM. Put shortly: as §1
The subject of assay [9] is ICS. The assay is described as above. The settings on record: P. falciparum in erythrocytes, SYBR Green DNA, 72 h; series mostly up to 28.7 µM. Put shortly:
as §1

For assay [10], the system named is P93_24. The description is as above. The settings on record: P. falciparum in erythrocytes, SYBR Green DNA, 72 h; series mostly up to 28.7 µM. Put shortly:
as §1

Assay [11] relates to TAB113. The description is as above. The settings on record: P. falciparum in erythrocytes, SYBR Green DNA, 72 h; series mostly up to 28.7 µM. The essentials: as §1
The test system of assay [12] is TAB165. Described as above. The conditions noted are these: P. falciparum in erythrocytes, SYBR Green DNA, 72 h; series mostly up to 28.7 µM. Put shortly: as §1
In assay [13] the test system is W2. The description is as above. The settings on record: P. falciparum in erythrocytes, SYBR Green DNA, 72 h; series mostly up to 12.8 µM. Put shortly:
as §1

Assay [14] relates to CP203. The assay is described as above. The settings on record: P. falciparum in erythrocytes, SYBR Green DNA, 72 h; series mostly up to 28.7 µM. The essentials:
as §1

In assay [15] the test system is CP215. The description is as above. The conditions noted are these: P. falciparum in erythrocytes, SYBR Green DNA, 72 h; series mostly up to 28.7 µM. Put shortly: as §1
Assay [16] deals with DIV14. Described as above. The settings on record: P. falciparum in erythrocytes, SYBR Green DNA, 72 h; series mostly up to 28.7 µM. The essentials:
as §1

Assay [17] relates to DIV17. Described as above. The settings on record: P. falciparum in erythrocytes, SYBR Green DNA, 72 h; series mostly up to 28.7 µM. The essentials: as §1
Assay [18] relates to PC26. The description is as above. The conditions noted are these: P. falciparum in erythrocytes, SYBR Green DNA, 72 h; series mostly up to 28.7 µM. Put shortly:
as §1

In assay [19] the test system is CP268. The assay is described as above. The settings on record: P. falciparum in erythrocytes, SYBR Green DNA, 72 h; series mostly up to 28.7 µM. Put shortly: as §1
In assay [20] the test system is CP291. The description is as above. The settings on record: P. falciparum in erythrocytes, SYBR Green DNA, 72 h; series mostly up to 28.7 µM. The essentials:
as §1

The mark [21] stands for this setting: primary cells freshly taken from rat, solvent-only wells 0%, staurosporine 100% unless noted.

Sequence of Lysosomal acid glucosylceramidase (Homo sapiens) (P04062 whole entry, looked up): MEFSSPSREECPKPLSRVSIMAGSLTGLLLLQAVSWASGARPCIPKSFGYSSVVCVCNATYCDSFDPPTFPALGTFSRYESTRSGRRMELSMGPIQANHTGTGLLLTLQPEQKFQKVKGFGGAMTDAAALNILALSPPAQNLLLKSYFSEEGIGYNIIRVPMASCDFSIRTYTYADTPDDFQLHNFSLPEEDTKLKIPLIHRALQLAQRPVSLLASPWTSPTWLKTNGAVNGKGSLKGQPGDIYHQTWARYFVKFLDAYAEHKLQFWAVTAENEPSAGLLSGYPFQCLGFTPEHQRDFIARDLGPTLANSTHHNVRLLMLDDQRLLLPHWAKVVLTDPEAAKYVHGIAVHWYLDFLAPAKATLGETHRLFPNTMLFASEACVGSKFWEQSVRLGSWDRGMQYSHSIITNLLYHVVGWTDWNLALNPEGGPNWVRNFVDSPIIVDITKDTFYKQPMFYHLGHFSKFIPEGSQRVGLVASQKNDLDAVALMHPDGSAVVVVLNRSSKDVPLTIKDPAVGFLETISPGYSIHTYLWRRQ

In the case of `ClC(Cl)=C(c1ccc(Cl)cc1)c1ccc(Cl)cc1`, in assay [1] (setting [21]), the caspase-3 activation was -10.4% [at 91.7 µM] and -6.37% [at 91.7 µM]. The result in assay [2] was inactive.
As for `CCCN(C/C=C\I)[C@@H]1CCc2ccc(O)cc2C1`, the Potency in [3] was 0.0158 µM (active).
Turning to `C=CCc1ccc(OC)cc1`, the caspase-3 activation in assay [1] (setting [21]) is 1.25% [at 91.7 µM]. Further, the call in assay [2] was inactive.
In the case of `O=C(Nc1cccc(F)c1)N1CCCC2(CCN(C(=O)Oc3ccccc3)CC2)C1`, the Potency in assay [4] is above 11.4 µM.
`C[C@]12CC[C@H](O)CC1=CCC1C2CC[C@]2(C)C(=O)CC[C@@H]12` (stereo partly specified): the Potency result in assay [5], in assay [6], in assay [7], in assay [8], in assay [9] and in assay [10] was “inactive” throughout. Further, the Potency result in assay [11], in assay [12] and in [13] was “inactive” in each case.
Consider `O=C(Oc1ccccc1)N1CCC[C@@]2(CCN(Cc3cc(C(F)(F)F)cc(C(F)(F)F)c3)C2)C1`, for which the Potency in assay [4] was above 11.4 µM.
With `COP(=S)(OC)Oc1ccc([N+](=O)[O-])cc1`, the caspase-3 activation in [1] (setting [21]) is -6.77% [at 91.7 µM]. The result in assay [2] was inactive.
With `CC(C)CN1CCCC2(CCN(C(=O)Oc3ccccc3)CC2)C1`, the Potency in assay [4] is above 11.4 µM.
Take `CNC(=O)O/N=C/C(C)(C)SC`: in assay [1] (setting [21]), the caspase-3 activation was -0.514% [at 91.7 µM]. Also, the compound was called inactive in [2].
The corresponding values for `CCOCN(C(=O)CCl)c1c(C)cccc1CC` are 0.858% and “inactive”.
In the case of `COc1ccc(NC(=O)N2CC3(CCN(C(=O)Oc4ccccc4)CC3)C2)cc1`, in [4], the Potency was above 11.4 µM.
As for `O=C(O)COc1ccc(Cl)cc1Cl`, the caspase-3 activation in assay [1] was 4.86%; in assay [1] (primary cells freshly taken from rat, solvent-only wells 0%, staurosporine 100%), 3.32%. Besides, in assay [2], the compound was classed as inactive.
For the compound `ClC1=C(Cl)C2(Cl)C3C4CC(C5OC45)C3C1(Cl)C2(Cl)Cl` (stereo unspecified), the caspase-3 activation in [1] (setting [21]) is -4.43% [at 91.7 µM]. The outcome in [2] was inactive. Besides, the Potency result in assay [5], in [14], in assay [15], in [6], in [16] and in assay [17] was “inactive” each time. Besides, the Potency entry in [10], in [18] and in assay [12] was “inactive” throughout.
Regarding `COc1ccc2c(c1O)-c1c(OC)c(OC)cc3c1[C@H](C2)N(C)CC3`, the Potency result in assay [3] was “inactive”.
Take `COc1ccc(NC(=O)N2CC[C@@]3(CCCN(C(=O)Oc4ccccc4)C3)C2)cc1`: the Potency in [4] is above 11.4 µM; in assay [3], 6.31 µM (active).
In the case of `CN1CC[C@@]2(CCCN(C(=O)c3ccco3)C2)C1`, the Potency in assay [4] is above 11.4 µM.
For the compound `C[N+]1([O-])[C@@H]2CC(OC(=O)[C@@H](CO)c3ccccc3)C[C@@H]1[C@H]1O[C@H]12` (stereo partly specified), in assay [4], the Potency is above 11.4 µM. Besides, the Potency entry in [5], in [14], in assay [6], in [7], in assay [8] and in assay [19] was “inactive” in each case. In addition, the Potency result in assay [20], in [16], in assay [17], in [9], in assay [10] and in assay [18] was “inactive” throughout. The Potency entry in assay [11], in assay [12] and in [13] was “inactive” each time.
As for `CC(C)CN1CC2(CCN(C(=O)c3ccncc3)CC2)C1`, the Potency in assay [4] was above 11.4 µM; in assay [3], 3.98 µM (active).
Regarding `CC[C@@H]1[C@@H]2C[C@H]3[C@H]4N(C)c5ccccc5[C@@]45C[C@@H]([C@@H]2[C@@H]5O)N3[C@H]1O`, in assay [3], the Potency is 3.98 µM (active). The Potency entry in assay [14], in assay [6], in [7], in assay [8], in assay [19] and in assay [20] was “inactive” throughout. The Potency result in assay [18], in assay [11] and in assay [12] was “inactive” throughout.
Take `C[C@H](N)[C@@H](O)c1ccccc1`: the Potency result in assay [5], in assay [14], in assay [15], in assay [6], in assay [7] and in assay [8] was “inactive” throughout. The Potency entry in [19], in assay [16], in assay [17], in assay [9], in assay [10] and in [18] was “inactive” in each case. Also, the Potency entry in assay [11], in assay [12] and in assay [13] was “inactive” throughout.
With `CC[C@@]1(c2ccc(N)cc2)CCC(=O)NC1=O`, the Potency entry in [5], in assay [14], in assay [15], in assay [6], in [7] and in assay [8] was “inactive” in each case. The Potency result in assay [19], in assay [20], in assay [16], in assay [17], in assay [9] and in [10] was “inactive” throughout. The Potency result in assay [18], in [11] and in assay [12] was “inactive” throughout.
On to `N#Cc1ccc(CN2CC[C@@]3(CCCNC3)C2)cc1`, for which the Potency in assay [4] was above 11.4 µM.
For the compound `CC1=C2[C@@H]3OC(=O)[C@@H](C)[C@@H]3CC[C@]2(C)C=CC1=O`, the Potency result in assay [14], in [15], in assay [7], in assay [19], in [20] and in assay [16] was “inactive” in each case. Also, the Potency result in assay [17], in assay [9], in assay [18] and in assay [13] was “inactive” throughout.
With `CCNC[C@H](O)c1cccc(O)c1`, the Potency result in [5], in [15], in [6], in assay [7], in assay [8] and in [19] was “inactive” in each case. The Potency entry in assay [20], in assay [16], in assay [17], in assay [9], in [10] and in [18] was “inactive” each time. In addition, the Potency result in assay [11], in [12] and in [13] was “inactive” in each case.
Regarding `CCNc1nc(Cl)nc(NC(C)C)n1`, the caspase-3 activation in assay [1] (setting [21]) was -3.87% [at 91.7 µM]. In assay [2], the result was inactive.
The corresponding values for `O=S1OCC2C(CO1)C1(Cl)C(Cl)=C(Cl)C2(Cl)C1(Cl)Cl` (stereo unspecified) are 8.37% [at 91.7 µM] and “inactive”.
Consider `O=C(Nc1cccc(F)c1)N1CCC2(CC1)CCN(C(=O)Oc1ccccc1)CC2`, for which the Potency in assay [4] was above 11.4 µM.
As for `COC(=O)NC(=S)Nc1ccccc1NC(=S)NC(=O)OC`, in assay [1] (setting [21]), the caspase-3 activation was -3.02%. Moreover, in assay [2], the compound was called inactive.
Turning to `CS(=N)(=O)CC[C@@H](N)C(=O)O` (stereo partly specified), the Potency entry in assay [3] was “inactive”.
On to `c1cc(CN2CCC3(CCNCC3)CC2)ccn1`, for which, in [4], the Potency is above 11.4 µM.
Turning to `C#CCN(C)[C@@H](C)Cc1ccccc1`, the Potency entry in [5], in assay [14], in assay [15], in [8], in [19] and in assay [20] was “inactive” throughout. Also, the Potency entry in assay [17], in assay [9], in [10], in assay [18], in assay [11] and in assay [12] was “inactive” each time. The Potency entry in [13] is “inactive”.
With `CCc1cccc(CC)c1N(COC)C(=O)CCl`, in assay [1] (setting [21]), the caspase-3 activation was 1.3%. Further, the result in assay [2] was inactive.
In the case of `C[N+]1(C)[C@@H]2CC[C@H]1CC(OC(=O)[C@@H](CO)c1ccccc1)C2` (stereo partly specified), the Potency entry in assay [5], in assay [14], in assay [15], in assay [6], in assay [7] and in assay [8] was “inactive” in each case. For the same compound, the Potency entry in assay [19], in assay [20], in [16], in [17], in assay [9] and in [10] was “inactive” in each case. Also, the Potency entry in [18], in assay [11], in [12] and in [13] was “inactive” in each case.
